Data on ten compounds can be found in PubChem BioAssay (Tox21).

The structures appear in SMILES notation. Unmarked numbers belong to inactive results. Inconclusive results are not listed. Calls of active or inactive are those of the source. Unless noted, calls come from the whole dose curve; as a rule, active = well fitted curve in the direction sought with a large enough effect in the repeat runs; inconclusive = weak or mixed curves; inactive = no such curve, though single readings can be large; an effect the other way counts as inactive or inconclusive.

Test [1] deals with Thyrotropin-releasing hormone receptor (Homo sapiens) (UniProt P34981). Nature of the test: qHTS assay to identify small molecule agonists of the thyrotropin-releasing hormone receptor (TRHR) signaling pathway (AID 1346891; calls by dose curve; note: series mostly up to about 58 µM). In a few lines:
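TRHR-expressing HEK293 cells were plated 18 h at 37 °C/5% CO2, loaded with calcium dye 2 h at 37 °C, then given compound in DMSO; fluorescence was read kinetically for 3 min at 1 s intervals.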

Test [2] in a line: Human pregnane X receptor (PXR) small molecule agonists, qHTS cell viability counter screen (AID 1346977). Note: nearly all actives have a fitted effect of over 50% in size. Summed up: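 PXR-Luc HepG2 cells in medium with 5% charcoal-stripped FBS were pre-incubated 5hr, then exposed to compounds for 24hr at 37C. Viability was read in the same wells by CellTiter-Fluor fluorescence, reagent added after 23hr with a 1hr incubation.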
A short description of test [3]: Caspase-3/7 induction in HepG2 cells by small molecules, qHTS assay (AID 1346978). Note: nearly all actives have a fitted effect of over 15% in size. Summed up:
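Wild-type HepG2 cells (2,000/well) were settled 5 h at 37 C, 5% CO2, then exposed to compounds in DMSO for 17 h. Caspase-3/7 activity was read by luminescence 30 min after adding Caspase-Glo 3/7 reagent at room temperature.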

A short description of test [4]: Caspase-3/7 induction in CHO-K1 cells by small molecules, qHTS cell viability counter screen (AID 1346979). Note: nearly all actives have a fitted effect of over 35% in size. In a few lines: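 Wild-type CHO-K1 cells were seeded at 1,500 per well, rested 5hr at 37 C, then exposed to compounds in DMSO. After 16hr, CellTiter-Fluor reagent was added and fluorescence read 1hr later as the viability measure.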
Test [5] in a line: Caspase-3/7 induction in CHO-K1 cells by small molecules, qHTS assay (AID 1346980). Note: nearly all actives have a fitted effect of over 15% in size. In a few lines: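 Wild-type cells were seeded at 1,500 per well and settled 5 hr at 37 C, 5% CO2, then exposed to DMSO-dissolved compounds for 17 hr. Caspase-Glo 3/7 reagent was added, and luminescence was read after 30min at room temperature.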
The nature of test [6]: Caspase-3/7 induction in HepG2 cells by small molecules, qHTS cell viability counter screen (AID 1346981). Note: series mostly up to about 92 µM; nearly all actives have a fitted effect of over 30% in size. Summed up: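 CellTiter-Fluor fluorescence measured viability in the same wells used for Caspase-Glo 3/7. HepG2 (wild type) at 2,000 cells/well were pre-incubated 5 hr, dosed, and given reagent at 16 hr, with 1 hr further at 37C.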
The target in test [7] is Cytochrome P450 2D6 (Homo sapiens) (UniProt P10635). The test can be described thus: Cytochrome P450 Family 2 Subfamily D Member 6 (CYP2D6) small molecule antagonists: luciferase reporter qHTS assay (AID 1671196). Note: nearly all actives have a fitted effect of over 50% in size. Note: potency is the fitted concentration of half-maximal effect. Summed up: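 CYP2D6 activity was followed as luminescence from its luciferin product after a 1 h NADPH-driven reaction at room temperature. Enzyme-substrate mix and compound were pre-incubated for 10 min, and the signal was read 20 min after adding detection reagent.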
Sequence of Cytochrome P450 2D6 (Homo sapiens) (P10635 whole entry, looked up): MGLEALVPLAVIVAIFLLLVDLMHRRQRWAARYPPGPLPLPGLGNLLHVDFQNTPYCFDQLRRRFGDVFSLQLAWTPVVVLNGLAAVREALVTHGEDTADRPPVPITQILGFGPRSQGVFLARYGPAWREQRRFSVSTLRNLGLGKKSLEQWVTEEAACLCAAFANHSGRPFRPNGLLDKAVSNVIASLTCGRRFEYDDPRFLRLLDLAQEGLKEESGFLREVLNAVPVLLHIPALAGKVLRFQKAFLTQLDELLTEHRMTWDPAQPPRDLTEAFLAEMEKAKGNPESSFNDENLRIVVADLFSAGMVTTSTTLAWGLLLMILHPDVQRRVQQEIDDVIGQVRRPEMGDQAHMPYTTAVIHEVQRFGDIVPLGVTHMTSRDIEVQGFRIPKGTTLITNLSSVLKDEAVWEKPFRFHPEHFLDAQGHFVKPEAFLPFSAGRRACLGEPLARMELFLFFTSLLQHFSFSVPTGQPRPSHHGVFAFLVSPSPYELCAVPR

In test [8] the target is Cytochrome P450 1A2 (Homo sapiens) (UniProt P05177). The test can be described thus: Cytochrome P450 Family 1 Subfamily A Member 2 (CYP1A2) small molecule antagonists: luciferase reporter qHTS assay (AID 1671199). Note: nearly all actives have a fitted effect of over 50% in size. Note: potency is the fitted concentration of half-maximal effect. Summed up: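 Luminescence from luciferin formed by CYP1A2 from a proluciferin substrate, read 20 min after detection reagent. Compound was pre-incubated 10 min with enzyme-substrate, and reaction started with NADPH regeneration solution for 1 h at room temperature; furafylline control.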
Sequence of Cytochrome P450 1A2 (Homo sapiens) (P05177 whole entry, looked up): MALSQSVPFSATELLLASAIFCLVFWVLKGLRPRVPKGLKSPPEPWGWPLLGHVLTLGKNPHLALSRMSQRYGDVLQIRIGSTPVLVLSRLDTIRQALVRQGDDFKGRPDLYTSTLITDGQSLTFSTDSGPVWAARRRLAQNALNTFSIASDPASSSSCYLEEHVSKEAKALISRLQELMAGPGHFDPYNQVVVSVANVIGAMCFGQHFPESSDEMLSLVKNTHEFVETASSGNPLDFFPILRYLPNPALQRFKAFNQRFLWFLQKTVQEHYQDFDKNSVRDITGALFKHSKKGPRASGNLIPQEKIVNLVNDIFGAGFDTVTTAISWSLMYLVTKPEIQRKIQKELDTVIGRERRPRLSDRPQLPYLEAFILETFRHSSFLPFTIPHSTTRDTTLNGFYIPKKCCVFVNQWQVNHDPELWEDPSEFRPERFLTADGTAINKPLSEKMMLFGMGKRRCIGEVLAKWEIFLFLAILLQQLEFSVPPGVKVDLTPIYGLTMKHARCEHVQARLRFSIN

Test [9] concerns the target Voltage-gated inwardly rectifying potassium channel KCNH2 (Homo sapiens) (UniProt Q12809). The test can be described thus: Human Ether-a-go-go-Related Gene (hERG) channel small molecule antagonists: fluorescence cell-based qHTS assay (AID 1671200).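 Note: hERG-expressing U2OS cells given a thallium stimulus after FluxOR II dye loading; series mostly up to about 77 µM; nearly all actives have a fitted effect of over 50% in size.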 In a few lines:
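U2OS cells expressing the channel were plated at 1000 cells/well, incubated overnight at 37 C, then loaded with FluxOR II thallium-sensitive dye for 1 h at room temperature in the dark, with a further 10 min at room temperature before stimulation.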

Test [10] has as its target Cytochrome P450 3A4 (Homo sapiens) (UniProt P08684). Nature of the test: Cytochrome P450 Family 3 Subfamily A Member 4 (CYP3A4) small molecule antagonists: luciferase reporter qHTS assay (AID 1671201). Summed up:
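P450-Glo CYP3A4 system with proluciferin substrate; compounds preincubated 10 min RT with enzyme-substrate mix, then NADPH regeneration added for 1 h RT. Detection reagent 20 min, luminescence read as relative luminescence units.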

The target of test [11] is Cytochrome P450 2C9 (Homo sapiens) (UniProt P11712). The test can be described thus: Cytochrome P450 Family 2 Subfamily C Member 9 (CYP2C9) small molecule antagonists: luciferase reporter qHTS assay (AID 1671198). Note: nearly all actives have a fitted effect of over 50% in size. Note: potency is the fitted concentration of half-maximal effect. In a few lines:
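CYP2C9 activity was measured with a P450-Glo proluciferin substrate. Enzyme–substrate mix was held with compound for 10 min at room temperature, then NADPH regeneration solution was added for 1 h at 37C. Luciferin product was read as luminescence.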

Test [12] addresses Nuclear receptor subfamily 1 group I member 2 (Homo sapiens) (UniProt O75469). Nature of the test: Human pregnane X receptor (PXR) small molecule agonists, qHTS assay (AID 1346982). Note: nearly all actives have a fitted effect of over 35% in size. Summed up: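 Agonist mode: luminescence from ONE-Glo after 24 h compound exposure at 37C in HepG2 cells carrying hPXR-responsive CYP3A4 luciferase, plated in charcoal-stripped serum medium 5 h beforehand.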

Test [13] has the same target. Nature of the test: CYP3A4 induction through human pregnane X receptor (PXR) by small molecules, qHTS assay (AID 1346984). Note: nearly all actives have a fitted effect of over 40% in size. In a few lines:
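Read-out is luminescence after One-Glo addition, following a 3 hr, 37C incubation with Luciferin-IPA CYP3A4 substrate (3uM final). Before that, compounds were on DPX-2 cells (HepG2 co-transfected with PXR element plus CYP3A4-promoter luciferase) for 24 hr at 37C.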

Test [14] deals with Cytochrome P450 2C19 (Homo sapiens) (UniProt P33261). The test can be described thus: Cytochrome P450 Family 2 Subfamily C Member 19 (CYP2C19) small molecule antagonists: luciferase reporter qHTS assay (AID 1671197). Note: nearly all actives have a fitted effect of over 65% in size. Note: potency is the fitted concentration of half-maximal effect. Summed up: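 First, compounds are pinned into enzyme-substrate mix and held 10 min at room temperature. Second, NADPH regeneration solution is added and plates incubate 1 h at 37C. Third, detection reagent is added and luminescence read after 20 min.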
Sequence of Cytochrome P450 2C19 (Homo sapiens) (P33261 whole entry, looked up): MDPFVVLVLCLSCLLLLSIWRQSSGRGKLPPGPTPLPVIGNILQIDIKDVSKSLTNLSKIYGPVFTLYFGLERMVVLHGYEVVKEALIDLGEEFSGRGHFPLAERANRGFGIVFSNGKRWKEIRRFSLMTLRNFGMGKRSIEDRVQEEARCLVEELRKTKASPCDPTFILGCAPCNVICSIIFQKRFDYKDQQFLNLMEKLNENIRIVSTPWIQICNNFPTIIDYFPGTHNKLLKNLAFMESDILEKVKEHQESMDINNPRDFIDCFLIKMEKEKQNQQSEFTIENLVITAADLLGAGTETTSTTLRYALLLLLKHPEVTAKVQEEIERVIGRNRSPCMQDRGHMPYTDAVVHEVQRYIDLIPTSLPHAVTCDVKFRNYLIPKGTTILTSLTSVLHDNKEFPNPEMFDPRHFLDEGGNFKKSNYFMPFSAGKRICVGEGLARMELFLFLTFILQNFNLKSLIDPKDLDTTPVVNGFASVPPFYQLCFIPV

Test [15] concerns the target Nuclear receptor subfamily 1 group I member 2 (Homo sapiens) (UniProt O75469). Nature of the test: Human pregnane X receptor (PXR) activation by small molecules, qHTS assay (AID 1346985). Note: nearly all actives have a fitted effect of over 40% in size. Summed up:
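DPX-2 cells (HepG2 co-transfected with a PXR response element and a CYP3A4-promoter luciferase construct) were seeded at 2,000 per well, rested 5 hr at 37C, then exposed to DMSO-dissolved compounds for 24 hr. Activation was read as luciferase luminescence.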

Sequence of Cytochrome P450 3A4 (Homo sapiens) (P08684 whole entry, looked up): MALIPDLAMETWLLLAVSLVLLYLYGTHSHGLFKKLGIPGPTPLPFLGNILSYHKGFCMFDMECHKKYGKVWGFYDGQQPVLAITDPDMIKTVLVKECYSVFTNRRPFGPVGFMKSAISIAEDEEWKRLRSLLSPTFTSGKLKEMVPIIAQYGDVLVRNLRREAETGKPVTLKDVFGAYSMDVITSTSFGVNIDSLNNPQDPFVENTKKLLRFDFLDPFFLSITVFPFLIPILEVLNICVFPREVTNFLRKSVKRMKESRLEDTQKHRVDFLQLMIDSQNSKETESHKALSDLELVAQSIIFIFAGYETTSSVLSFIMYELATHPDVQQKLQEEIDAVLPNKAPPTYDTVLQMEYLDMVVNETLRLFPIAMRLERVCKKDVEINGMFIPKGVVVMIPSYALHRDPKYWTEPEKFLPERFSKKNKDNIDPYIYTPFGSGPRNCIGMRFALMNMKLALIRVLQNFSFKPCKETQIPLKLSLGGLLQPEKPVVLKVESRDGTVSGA
Sequence of Nuclear receptor subfamily 1 group I member 2 (Homo sapiens) (O75469 whole entry, looked up): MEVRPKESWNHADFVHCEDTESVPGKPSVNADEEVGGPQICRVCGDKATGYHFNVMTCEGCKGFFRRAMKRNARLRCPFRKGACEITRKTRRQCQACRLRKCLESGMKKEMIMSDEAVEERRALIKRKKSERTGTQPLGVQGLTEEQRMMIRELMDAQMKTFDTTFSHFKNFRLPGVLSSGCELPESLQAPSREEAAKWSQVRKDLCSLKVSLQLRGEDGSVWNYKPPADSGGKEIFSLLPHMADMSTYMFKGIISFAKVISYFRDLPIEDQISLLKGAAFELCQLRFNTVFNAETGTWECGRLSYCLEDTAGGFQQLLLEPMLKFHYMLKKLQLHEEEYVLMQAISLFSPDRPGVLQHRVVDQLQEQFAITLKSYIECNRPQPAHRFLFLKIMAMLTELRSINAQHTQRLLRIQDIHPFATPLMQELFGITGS
Sequence of Thyrotropin-releasing hormone receptor (Homo sapiens) (P34981 whole entry, looked up): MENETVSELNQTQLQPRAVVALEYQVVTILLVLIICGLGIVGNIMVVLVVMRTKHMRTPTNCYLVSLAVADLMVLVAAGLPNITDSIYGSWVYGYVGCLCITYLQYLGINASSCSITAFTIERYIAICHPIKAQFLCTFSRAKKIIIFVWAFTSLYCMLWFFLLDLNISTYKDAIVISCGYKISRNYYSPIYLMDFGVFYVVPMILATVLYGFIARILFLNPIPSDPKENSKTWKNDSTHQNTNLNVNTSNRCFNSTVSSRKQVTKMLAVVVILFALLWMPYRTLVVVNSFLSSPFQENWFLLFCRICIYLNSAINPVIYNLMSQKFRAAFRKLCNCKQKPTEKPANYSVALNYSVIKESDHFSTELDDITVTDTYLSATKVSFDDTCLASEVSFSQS
Sequence of Voltage-gated inwardly rectifying potassium channel KCNH2 (Homo sapiens) (Q12809 whole entry, looked up): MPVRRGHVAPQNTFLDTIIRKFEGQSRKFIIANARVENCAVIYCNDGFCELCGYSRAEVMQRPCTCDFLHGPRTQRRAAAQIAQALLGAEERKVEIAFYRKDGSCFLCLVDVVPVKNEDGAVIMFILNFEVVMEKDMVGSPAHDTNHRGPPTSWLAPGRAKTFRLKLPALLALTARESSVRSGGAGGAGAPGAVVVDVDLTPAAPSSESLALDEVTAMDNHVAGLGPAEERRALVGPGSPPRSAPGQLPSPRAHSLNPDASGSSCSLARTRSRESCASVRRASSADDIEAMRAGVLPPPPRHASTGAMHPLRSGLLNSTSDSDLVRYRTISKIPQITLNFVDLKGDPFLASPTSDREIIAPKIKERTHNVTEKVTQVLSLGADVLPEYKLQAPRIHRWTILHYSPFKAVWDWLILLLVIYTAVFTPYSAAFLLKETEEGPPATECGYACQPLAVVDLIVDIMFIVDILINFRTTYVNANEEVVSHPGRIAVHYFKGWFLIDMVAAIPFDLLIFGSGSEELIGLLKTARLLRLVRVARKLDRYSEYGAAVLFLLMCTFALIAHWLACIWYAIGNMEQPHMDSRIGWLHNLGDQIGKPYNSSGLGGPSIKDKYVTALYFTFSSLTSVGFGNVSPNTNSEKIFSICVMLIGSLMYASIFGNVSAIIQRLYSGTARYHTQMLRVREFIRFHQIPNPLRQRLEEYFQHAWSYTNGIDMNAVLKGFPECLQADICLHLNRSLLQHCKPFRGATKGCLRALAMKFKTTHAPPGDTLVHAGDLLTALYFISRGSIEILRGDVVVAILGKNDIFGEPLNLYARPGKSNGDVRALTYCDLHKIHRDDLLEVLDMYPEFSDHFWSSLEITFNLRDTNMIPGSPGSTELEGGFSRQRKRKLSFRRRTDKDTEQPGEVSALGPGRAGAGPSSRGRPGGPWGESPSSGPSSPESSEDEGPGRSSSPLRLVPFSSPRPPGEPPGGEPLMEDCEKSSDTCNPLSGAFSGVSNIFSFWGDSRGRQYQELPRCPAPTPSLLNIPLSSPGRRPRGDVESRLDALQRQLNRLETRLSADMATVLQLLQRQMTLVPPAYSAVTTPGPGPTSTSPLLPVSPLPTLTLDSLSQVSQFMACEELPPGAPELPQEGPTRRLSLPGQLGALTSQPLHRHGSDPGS
Sequence of Cytochrome P450 2C9 (Homo sapiens) (P11712 whole entry, looked up): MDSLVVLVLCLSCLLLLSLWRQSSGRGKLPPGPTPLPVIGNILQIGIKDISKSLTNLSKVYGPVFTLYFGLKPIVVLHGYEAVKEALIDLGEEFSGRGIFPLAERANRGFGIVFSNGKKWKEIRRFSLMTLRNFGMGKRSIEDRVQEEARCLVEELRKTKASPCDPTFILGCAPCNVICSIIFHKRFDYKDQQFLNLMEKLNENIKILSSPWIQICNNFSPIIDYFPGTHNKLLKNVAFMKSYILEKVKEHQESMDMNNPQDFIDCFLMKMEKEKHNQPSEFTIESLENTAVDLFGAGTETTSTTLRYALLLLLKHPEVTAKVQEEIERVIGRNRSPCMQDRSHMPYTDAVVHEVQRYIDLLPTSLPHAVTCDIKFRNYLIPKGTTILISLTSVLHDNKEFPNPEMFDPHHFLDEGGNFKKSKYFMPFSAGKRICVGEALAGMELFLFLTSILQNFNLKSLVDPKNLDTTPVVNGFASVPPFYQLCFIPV

Take `N#CCc1ccccc1[N+](=O)[O-]`: the call in test [1], in test [3], in test [5] and in test [6] was inactive. For the same compound, the Potency entry in [2], in test [4], in test [9] and in test [10] was “inactive” in each case. Moreover, the figures for the Potency in test [7] and in [8] were 78.7 µM (active) and 31.3 µM (active), respectively.
For `C(=C(c1ccccc1)c1ccccc1)c1ccccc1`, the outcome in test [1], in test [3], in test [5] and in test [6] was inactive. Further, the Potency result in test [2], in test [4], in [7] and in test [10] was “inactive” in each case. The results for the Potency in test [11] and in [8] were 5.03 µM (active) and 35.6 µM (active), respectively.
`O=[N+]([O-])c1ccc(CCO)cc1`: the call in test [1], in test [3] and in test [6] was inactive. For the same compound, the Potency result in [2], in test [4], in [12], in [7] and in test [11] was “inactive” each time.
Regarding `CCCCOCC(C)OCC(C)O` (stereo unspecified), the compound was called inactive in test [1], in test [3], in [5] and in test [6]. Besides, the Potency entry in test [2], in [4], in test [11], in test [8], in test [9] and in test [10] was “inactive” in each case. In addition, in test [7], the Potency was 29 µM (active).
For `CN(C)CCOC(c1ccc(Cl)cc1)c1ccccn1` (stereo unspecified), the call in [1], in test [3] and in test [6] was inactive. For the same compound, the Potency entry in test [2], in test [4], in test [12], in test [13], in test [14] and in [11] was “inactive” throughout. Besides, the Potency entry in test [9] is “inactive”. Moreover, in test [7], the Potency is 13.8 µM (active).
Consider `Nc1cc(C(Cl)=C(Cl)Cl)c(S(N)(=O)=O)cc1S(N)(=O)=O`, for which the compound was called inactive in test [1], in [3] and in test [6]. The Potency entry in test [2], in test [4], in [12], in test [13], in test [15] and in test [7] was “inactive” in each case. In addition, the Potency entry in test [8] and in [9] was “inactive” throughout.
Take `C=CCOCC(O)CS(=O)(=O)O` (stereo unspecified): the outcome in test [1], in test [3] and in [5] was inactive. Also, the Potency entry in [2], in test [4], in test [7], in test [11], in test [8] and in [9] was “inactive” each time. Moreover, the Potency result in test [10] was “inactive”. In [14], the Potency was 80.8 µM (active).
For `CO[Si](OC)(OC)OC`, the compound was classed as inactive in [1], in [3], in [5] and in test [6]. In addition, the Potency entry in test [2], in [4], in test [7], in test [14], in [11] and in [9] was “inactive” each time. Besides, the Potency result in [10] was “inactive”. Besides, the Potency in test [8] was 31 µM (active).
As to `OCCCCCCO`, the outcome in test [1], in test [3], in [5] and in test [6] was inactive. The Potency result in test [2], in test [4] and in test [9] was “inactive” in each case. Also, the Potency in test [7] was 36 µM (active); in test [11], 40.4 µM (active); in test [8], 40.4 µM (active).
For the compound `C#CC(C)(O)CC(C)C` (stereo unspecified), the result in test [1], in test [3], in [5] and in test [6] was inactive. For the same compound, the Potency result in test [2], in [4], in [7], in test [14], in test [11] and in [8] was “inactive” each time. Besides, the Potency result in test [9] and in [10] was “inactive” each time.
